Assay results: article PMC5540273 (PLoS ONE, 2017)

How the values were obtained:
Details in all cases: concentration: 1 μM, replicates: in singlicate; n = 1
TAOK3 = test system: TAOK3
TBK1 = test system: TBK1
TEC = test system: TEC
TESK1 = test system: TESK1
TGFBR1 = test system: TGFBR1
TGFBR2 = test system: TGFBR2
TIE1 = test system: TIE1
TIE2 = test system: T1, TIE2
T1 construct: gene TEK

TLK1 = test system: TLK1
TLK2 = test system: TLK2
TNIK = test system: TNIK
TNK1 = test system: TNK1
TNK2 = test system: TNK2
TNNI3K = test system: TNNI3K
TRKA = test system: T2, TRKA
T2 construct: gene NTRK1

TRKB = test system: TRKB
TRKC = test system: T3, TRKC
T3 construct: gene NTRK3

TRPM6 = test system: TRPM6
TSSK1B = test system: TSSK1B
TSSK3 = test system: TSSK3
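Note: KINOMEscan kinase panel screen.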

SMILES | %Inh (TAOK3) | %Inh (TBK1) | %Inh (TEC) | %Inh (TESK1) | %Inh (TGFBR1) | %Inh (TGFBR2) | %Inh (TIE1) | %Inh (TIE2) | %Inh (TLK1) | %Inh (TLK2) | %Inh (TNIK) | %Inh (TNK1) | %Inh (TNK2) | %Inh (TNNI3K) | %Inh (TRKA) | %Inh (TRKB) | %Inh (TRKC) | %Inh (TRPM6) | %Inh (TSSK1B) | %Inh (TSSK3)
Cc1nnc(-c2ccc3occ(-c4ccc(S(C)=O)cc4)c3c2)[nH]1 (centres unmarked) | 0% | 0% | 13% | 2% | 10% | 0% | 0% | 5% | 14% | 0% | 5% | 0% | 0% | 15% | 28% | 0% | 43% | 1% | 0% | 2%
O=C(O)COc1ncnc2cc(-c3ccc4[nH]ncc4c3)sc12 | 0% | 11% | 0% | 13% | 10% | 18% | 24% | 21% | 22% | 0% | 10% | 0% | 0% | 0% | 33% | 42% | 0% | 6% | 0% | 0%
Clc1cc(Cl)cc(Nc2ccnc(Nc3cc(Cl)cc(Cl)c3)n2)c1 [GSK175726] | 0% | 28% | 0% | 20% | 0% | 7% | 0% | 0% | 25% | 3% | 0% | 0% | 12% | 6% | 19% | 0% | 0% | 0% | 0% | 10%
Nc1nc(-c2nccs2)c(-c2ccnc3ccccc23)s1 [GW693542] | 0% | 5% | 16% | 26% | 27% | 55% | 26% | 0% | 0% | 0% | 10% | 0% | 24% | 4% | 0% | 0% | 23% | 4% | 16% | 79%
O=C(Nc1n[nH]c2nc(-c3nccs3)c(Br)cc12)C1CCCC1 [SB-742609] | 0% | 0% | 0% | 43% | 31% | 0% | 14% | 0% | 0% | 0% | 1% | 2% | 4% | 6% | 0% | 59% | 24% | 0% | 8% | 0%
Nc1ncnc2[nH]c(-c3ccccc3)nc12 [AH5015] | 9% | 10% | 28% | 30% | 10% | 9% | 38% | 0% | 0% | 0% | 1% | 0% | 24% | 11% | 0% | 45% | 26% | 4% | 9% | 7%
Cn1ccc2ncnc(Oc3ccc(Nc4nc5ccccc5[nH]4)cc3)c21 | 0% | 0% | 0% | 0% | 0% | 0% | 5% | 0% | 0% | 0% | 0% | 0% | 0% | 0% | 0% | 0% | 0% | 100% | 0% | 0%
CCCc1ccc(S(=O)(=O)NC2CCN(c3ccnc(Nc4ccc(F)cc4)n3)C2)cc1 (centres unmarked) [GSK1379715] | 0% | 0% | 0% | 74% | 0% | 0% | 0% | 0% | 0% | 0% | 0% | 0% | 26% | 13% | 0% | 0% | 28% | 0% | 100% | 15%
Cn1ccc2ncnc(Oc3cccc(C(=O)Nc4ccccc4)c3)c21 | 0% | 0% | 11% | 0% | 8% | 0% | 0% | 0% | 5% | 7% | 16% | 3% | 9% | 1% | 21% | 0% | 0% | 0% | 9% | 0%
O=C(Nc1ccccc1)Nc1cccc(Oc2ccc3nccn3n2)c1 | 0% | 10% | 0% | 0% | 5% | 9% | 0% | 92.4% | 17% | 0% | 7% | 23% | 0% | 0% | 0% | 0% | 27% | 0% | 0% | 0%
